Experimental data: ChEMBL document CHEMBL1156829
In all, about 5,400 compounds were measured (“IFI”: median about 2, highest 2% from about 22 on). This excerpt belongs to a sample that is enriched for the highest values.

Experiment: NOVARTIS: Inhibition Frequency Index (IFI) - the number of HTS assays where a compound showed > 50% inhibition/induction, expressed as a percentage of the number of assays in which the compound was tested.
Type: functional

Question: With `O=C(NNC(=O)c1csnn1)c1ccc(Cl)cc1` as the compound, how does the IFI read?
Answer: 1%

Question: Which IFI does the source give for `CO/C(=C\C(N)=O)C(C)C(/C=C/c1csc(-c2csc(C(C)/C=C/C=C/C(C)C)n2)n1)OC` (stereo not given) here?
Answer: 11.5%

Question: Which IFI does the source give for `CCN1CCC(N2CCC(n3c(Cc4ccccc4OC)nc4cc(F)ccc43)CC2)CC1` here?
Answer: 1.7%

Question: For `COc1cc(CN2CC3CC(C2)c2cccc(=O)n2C3)ccc1O` (stereo not given), which IFI is on record?
Answer: 0%

Question: With `CC[C@@H]1CN2CC[C@H]1C[C@H]2[C@H](O)c1ccnc2ccc(OC)cc12` as the compound, how does the IFI read?
Answer: 1.32%

Question: For `CCC(=O)OC(C(C)C(=O)O)C(C)C1OC2(CCC(C)(C3CCC(C)(C4OC(C5OC(O)(CO)C(C)CC5C)CC4C)O3)O2)CC(O)C1C` (stereo not given), which IFI is on record?
Answer: 8.62%

Question: For `C[C@@H]1C[C@H]2CC[C@H](O2)[C@H](C)C(=O)O[C@@H](C)C[C@@H]2CC[C@@H](O2)[C@@H](C)C(=O)O[C@H](C)C[C@H]2CC[C@@H](O2)[C@H](C)C(=O)O[C@@H](C)C[C@@H]2CC[C@@H](O2)[C@@H](C)C(=O)O1`, which IFI is on record?
Answer: 12.5%

Question: For `CC1CC2CCC(O2)C(C)C(=O)O[C@H](C)CC2CCC(O2)C(C)C(=O)OC(C)CC2CCC(O2)C(C)C(=O)O[C@H](C)CC2CCC(O2)C(C)C(=O)O1` (stereo not given in full), which IFI is on record?
Answer: 19.2%

Question: For `CC[C@H]1CN2CC[C@H]1C[C@H]2[C@H](O)c1ccnc2ccccc12`, which IFI is on record?
Answer: 5.17%

Question: With `CCn1nc(/C=C/c2ccccc2)nc2c(=O)n(C)c(=O)nc1-2` as the compound, how does the IFI read?
Answer: 16.7%

Question: With `Cc1nc2ccccc2c(=O)n1-c1ccc([N+](=O)[O-])cc1` as the compound, how does the IFI read?
Answer: 0%

Question: With `C[C@@H]1C[C@@H](C)C(=O)[C@@H](C(O)CC2CC(=O)NC(=O)C2)C1` (stereo not given in full) as the compound, how does the IFI read?
Answer: 23.4%

Question: Which IFI does the source give for `CC1=CC(=O)OC[C@]23CCC(C)=C[C@H]2O[C@@H]2C[C@@H](OC(=O)C=CC=CC(=O)OCC1)[C@@]3(C)[C@]21CO1` here?
Answer: 22.6%

Question: Which IFI does the source give for `CC[C@H]1CN2CCc3cc(OC)c(OC)cc3[C@@H]2C[C@@H]1C[C@@H]1NCCc2cc(OC)c(OC)cc21` here?
Answer: 37%

Question: For `Cc1n(-c2ccccc2)c2c([n+]1C)C(=O)c1ccccc1C2=O`, which IFI is on record?
Answer: 33.3%

Question: Which IFI does the source give for `Cn1ccnc1C(=O)NNc1ncc(C(F)(F)F)cc1Cl` here?
Answer: 13.3%

Question: With `NC(=O)Oc1ccc(Cc2ccccc2)cc1` as the compound, how does the IFI read?
Answer: 0%

Question: For `CC1CC(C)CC(C)C(O)C(C#N)=CC=CCC(C2CCCC2C(=O)O)OC(=O)CC(O)C(C)C1` (stereo not given), which IFI is on record?
Answer: 25.8%

Question: For `CN1CCN(c2nc(Cl)nc3[nH]cnc23)CC1`, which IFI is on record?
Answer: 0.699%

Question: With `CCCCCCCCCCCCn1ccc(=N)cc1` as the compound, how does the IFI read?
Answer: 15.4%

Question: For `CCN1C(=Cc2sc3ccccc3[n+]2CC)[Se]c2ccccc21`, which IFI is on record?
Answer: 22.6%

Question: Which IFI does the source give for `Cc1onc(O)c1CC(N)C(=O)O` (stereo not given) here?
Answer: 0%

Question: For `C=CC1(O)CN2CCC1CC2[C@@H](O)c1ccnc2ccc(OC)cc12` (stereo not given in full), which IFI is on record?
Answer: 3.57%

Question: Which IFI does the source give for `CCc1cc2c(cc1-c1csc(NC(=N)N)n1)C(C)(C)CCC2(C)C` here?
Answer: 5.16%

Question: With `CNCC(O)c1ccc(Cl)c(Cl)c1` (stereo not given) as the compound, how does the IFI read?
Answer: 0%

Question: Which IFI does the source give for `C[C@H]1C[C@H](C)C(=O)[C@@H]([C@@H](O)CC2CC(=O)NC(=O)C2)C1` here?
Answer: 23.9%

Question: With `Cc1cc(N(C)C)cc(C)[n+]1OC(=O)N(c1ccccc1)c1ccccc1` as the compound, how does the IFI read?
Answer: 16.7%

Question: Which IFI does the source give for `CC(=O)O[C@]1(C(C)=O)CCC2C3C=CC4=CC(=O)CC[C@]4(C)C3CC[C@@]21C` (stereo not given in full) here?
Answer: 2.33%

Question: For `CS/C(Cl)=C(/NC(C)=O)[P+](c1ccccc1)(c1ccccc1)c1ccccc1`, which IFI is on record?
Answer: 5.34%

Question: Which IFI does the source give for `O=C(Nc1ccc(Oc2ccc(OC(F)(F)F)cc2)cc1)C1CC1` here?
Answer: 1.57%

Question: Which IFI does the source give for `COc1ccc(NC2=C(N3CCCCC3)C(=O)c3ccccc3C2=O)cc1` here?
Answer: 18.7%

Question: Which IFI does the source give for `C=CC1CN2CCC1CC2C(OC(=O)c1ccco1)c1ccnc2ccccc12` (stereo not given) here?
Answer: 0%

Question: For `C=C[C@H]1CN2CC[C@H]1C[C@H]2[C@H](OC(C)=O)c1ccnc2ccccc12`, which IFI is on record?
Answer: 1.89%

Question: For `CCOC(=O)c1c(S(=O)(=O)Nc2ccc(C(C)(C)C)cc2)c(-c2ccccc2)n(-c2ccccc2)c1C`, which IFI is on record?
Answer: 3.09%

Question: Which IFI does the source give for `C=CC1CN2CCC1CC2[C@H](c1ccnc2ccccc12)S(=O)(=O)O` (stereo not given in full) here?
Answer: 0%
